NS1 inh = influenza NS1 inhibition; Potency, µM (doses to about 46.1 µM); 270,000 compounds, 0.4% hits; AID 2326; note: actives are rising curves; nearly all actives have a fitted effect of over 50% in size
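Compounds were scored for reversing the slow growth caused by influenza A NS1 in S. cerevisiae, measured by optical density at 600 nm. Assay medium contained 2% galactose at pH 6.0; NS1-free yeast of the same strain were the positive control.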
Pf growth 96h = inhibits malaria parasite growth, 96 h | 320,000 compounds, 6.9% hits | Potency, µM (series often up to 28.7 µM), usual class: inhibitors | AID 504834 | P. falciparum luciferase reporter growth, 96 h; active = well fitted inhibition curve with a large enough effect; inconclusive = small, poorly fitted or top-dose-only effect, or another doubt; inactive = no such curve, though single readings can be large or run the other way
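Erythrocytes infected with luciferase-expressing P. falciparum were dispensed at 2% hematocrit and 0.05% parasitemia (final), then incubated with compounds 96 hours at 37 C in 5% CO2. Luminescence after detection reagent addition reported growth.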
SARS PLpro yeast = inhibitors of SARS-CoV papain-like protease in yeast. S. cerevisiae expressing SARS-CoV PLpro, growth rescue. 330,000 compounds, 0.19% hits. Potency, µM (top dose mostly 32.9 µM), most hits filed as activators; note: nearly all actives have a fitted effect of over 55% in size
Pf growth 48h = inhibits P. falciparum growth in the first generation, 48 h. 310,000 compounds, 5.9% hits. Potency, µM (titrated, usually from 28.7 µM), actives largely listed as inhibitors. P. falciparum luciferase growth in erythrocytes, 48 h; active = well fitted inhibition curve with a large enough effect; inconclusive = small, poorly fitted or top-dose-only effect, or another doubt; inactive = no such curve, though single readings can be large or run the other way
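Growth was read as firefly luciferase luminescence after a 48 h, 37 C, 5% CO2 exposure of compounds to reporter-bearing P. falciparum cultures (0.1% parasitemia, 2% hematocrit final) in Albumax-supplemented RPMI 1640.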
CHX counter = affects cycloheximide protein synthesis inhibition readout, counter-screen; cell reporter, cycloheximide protein synthesis inhibition counterscreen; max response, %; 300,000 compounds, 12% hits; in the data active = max response mostly above about 13%, no sharp cut-off; inactive = mostly below about 14%; note: read at 38.3 µM for the half of the compounds with a filed dose
Shiga toxin inh = blocks Shiga toxin action in Vero cells; Vero cells, Shiga toxin protein synthesis inhibition reporter; inhibition, % at 38.7 µM; 290,000 compounds, 9.2% hits; in the data active = inhibition mostly above about 28%, no sharp cut-off; inactive = mostly below about 43%
Each line names hits and unclear results; the compound was inactive in the other large screens. An excerpt weighted towards active compounds, which were near 21% of everything screened. Unless noted, calls come from the whole dose curve.

CC(=O)c1c(C(C)=O)c(C)n(Cc2ccc(Cl)cc2)c1C	Pf growth 96h 1.5µM (no result: Pf growth 48h)
Cc1ccc(S(=O)(=O)NC(C(=O)Oc2ccc3c(C(F)(F)F)cc(=O)oc3c2)c2ccccc2)cc1 (stereo not drawn)	Pf growth 96h inconclusive
CCCN(CC(=O)Nc1ccc(F)c(F)c1F)C(=O)c1ccc(N2CCCC2=O)cc1	Pf growth 96h inconclusive (no result: NS1 inh, CHX counter, Shiga toxin inh)
COc1ccc(/C=C/C2=NNC(=O)CC2)cc1	CHX counter 27 (no result: NS1 inh)
COc1ccc(C(C(=O)NC(C)(C)C)N(C(=O)CNC(=O)c2cccs2)c2ccc(C(C)C)cc2)cc1OC (stereo not drawn)	NS1 inh inconclusive, Pf growth 96h 8.3µM, Pf growth 48h 12µM
CC(=O)c1cccc(NC(=O)c2ccccc2N(Cc2ccccc2)S(C)(=O)=O)c1	none
COc1ccc(C(=O)N2CCN(C3CCN(Cc4ccccc4)CC3)CC2)cc1OC	none (no result: Pf growth 48h)
CCSc1nc(=O)n(-c2ccccc2)c(C)c1C(C)=O	CHX counter 16, Shiga toxin inh 33
OC(Cn1ccnc1)c1ccc(Cl)cc1Cl (stereo not drawn)	Pf growth 96h 9.28µM, Pf growth 48h 10.4µM
COc1ccccc1N1CCN(C(=O)c2ccc3c(c2)CCN3S(C)(=O)=O)CC1	Pf growth 96h inconclusive
O=C(Nc1nc(-c2ccccc2)cs1)c1cccc([N+](=O)[O-])c1	CHX counter 50, Shiga toxin inh 100
COc1ccc(C(C)=O)cc1CSc1nnc(Nc2ccccc2C)s1	Pf growth 96h 4.1µM, Pf growth 48h inconclusive
CN(C)CCN(C(=O)c1ccc2ccccc2c1)c1nc2ccc(F)cc2s1	CHX counter 18
C=CCOc1ccc(/C=C/C(=O)OCC(=O)NCC(=O)Nc2c(C)cc(C)cc2C)cc1	none (no result: NS1 inh, CHX counter, Shiga toxin inh)
O=C(NCCCn1ccnc1)c1ccc2ccccc2c1	Pf growth 96h 12µM
CN(C)S(=O)(=O)Oc1ccsc1C(=O)Nc1ccc(Br)cc1	none (no result: NS1 inh)
Cc1ccc2cc(CCNC(=O)C(=O)c3c[nH]c4ccccc34)c(=O)[nH]c2c1	Pf growth 96h inconclusive, Pf growth 48h 9.3µM
C[N+](C)(C)CC(=O)Nc1ccc(Cl)cc1C(=O)c1ccccc1	Pf growth 48h 12µM (no result: NS1 inh)
COC(=O)C1=C(c2ccc(F)cc2F)C[C@@H]2CC[C@H]1N2C(=O)N1CCC(O)(c2ccc(Cl)cc2)CC1	Pf growth 96h inconclusive, Pf growth 48h 9.28µM (no result: NS1 inh, CHX counter, Shiga toxin inh)
O=C(Cc1nc2ccccc2[nH]1)c1ccc([N+](=O)[O-])cc1	Pf growth 96h 2.9µM, Pf growth 48h 1.9µM, CHX counter 29, Shiga toxin inh 60
Cc1ccccc1NC(=O)CN1C(=O)CSc2ccc(S(=O)(=O)N3CCCCC3)cc21	Pf growth 48h inconclusive
CN(C)S(=O)(=O)Oc1ccsc1C(=O)Nc1cccc(Cl)c1	Pf growth 96h inconclusive, Pf growth 48h 1.7µM
CC(=O)N1CCN(CC(O)COc2ccc(Br)cc2)CC1 (stereo not drawn)	Pf growth 96h inconclusive
COc1ccc(-c2cc(C(=O)N3CCN(c4ccccc4OC)CC3)no2)cc1	Pf growth 96h inconclusive
COc1cccc(N2CCN(CC(=O)c3c[nH]c4ccc(OC)cc34)CC2C)c1 (stereo not drawn)	NS1 inh inconclusive, Pf growth 96h inconclusive, Pf growth 48h 11.7µM
O=C(c1ccco1)N1CCN(Cc2c(Cl)cccc2Cl)CC1	Pf growth 96h 2.62µM, CHX counter 21.0
OC(COCc1ccc2c(c1)OCO2)CN1CCC(Cc2ccccc2)CC1 (stereo not drawn)	none
O=C1C2C3C=CC(C3)C2C(=O)N1CCCCCCN1C(=O)C2C3C=CC(C3)C2C1=O (stereo not drawn)	CHX counter 48.2, Shiga toxin inh 68.1
CCOc1ccc(NS(=O)(=O)c2ccc3c(c2)n(C)c(=O)n3C)cc1	Pf growth 96h inconclusive
C/C=C/C=C/C(=O)Nc1nccs1	Pf growth 96h inconclusive, CHX counter 17
COc1cccc(C2C3=C(N=c4s/c(=C\c5cccc(O)c5)c(=O)n42)c2ccccc2CC3)c1OC (stereo not drawn)	NS1 inh inconclusive, Pf growth 96h inconclusive, Pf growth 48h 2.33µM
CN(Cc1ccccc1)S(=O)(=O)c1cccc2nsnc12	none (no result: NS1 inh)
Cc1c(S(=O)(=O)N2CCc3ccccc3C2)c(=O)n(C)c(=O)n1C	none
CCOC(=O)N1CCN(C(=O)CSCc2ccc(Br)cc2)CC1	none
CC(C)N(Cc1nccn1C)C(=O)CC1C(=O)NCCN1Cc1ccc(F)cc1 (stereo not drawn)	Pf growth 96h 13µM
C=CCN(c1ccc(C(=O)NCCCn2ccnc2)cc1)S(C)(=O)=O	Pf growth 96h 9.3µM
COc1ccc(NC(=O)COc2ccccc2)c(OC)c1	CHX counter 34, Shiga toxin inh 51 (no result: Pf growth 96h)
CN(C)C(=O)CSc1nnc([C@@H](N)Cc2ccccc2)o1	Pf growth 48h inconclusive
O=C(NNC(=O)C1CCCN(S(=O)(=O)c2ccc3ccccc3c2)C1)C1CC1 (stereo not drawn)	none
CNC(=S)N(Cc1ccco1)Cc1cc2cc(OC)c(OC)cc2[nH]c1=O	Pf growth 48h inconclusive
CCCCc1n[nH]c(=S)n1Cc1ccc(Cl)cc1	none (no result: NS1 inh)
O=C(CCC(=O)N1CCN(c2ccccc2)CC1)Nc1nnc(C2CCCCC2)s1	none
CC(C)(C)OC(=O)NS(=O)(=O)Nc1ccccc1Br	none (no result: NS1 inh, Pf growth 96h, SARS PLpro yeast, Pf growth 48h)
O=S(=O)(Nc1ccccn1)c1cnc(Cl)c(Br)c1	Pf growth 96h inconclusive
CCOC(=O)c1cnc2oc3ccccc3n2c1=O	CHX counter 58 (no result: SARS PLpro yeast, Shiga toxin inh)
Cc1nonc1CN(C)C(=O)CC1C(=O)NCCN1Cc1cccc(C(F)(F)F)c1 (stereo not drawn)	Pf growth 96h 10µM
CN(C#N)c1nccc(-c2cccs2)n1	Pf growth 48h inconclusive (no result: NS1 inh)
NCC(=O)Nc1ccc(Cl)cc1C(=O)c1ccc[nH]1	Pf growth 96h 5.2µM, Pf growth 48h inconclusive
